A short description of assay [1]: NCI Yeast Anticancer Drug Screen. Data for the rad50 strain (AID 155).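 Note: 0% = growth of vehicle-only cultures of the same strain.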 Particulars: S. cerevisiae rad50 strain growth inhibition, stronger effect = higher value. In outline: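 Readout: growth inhibition relative to vehicle-treated cultures. Compound exposure was carried out in a genetically defined yeast strain deficient in DNA damage repair.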
Assay [2] can be described thus: NCI Yeast Anticancer Drug Screen. Data for the mec2-1 strain (AID 157). Particulars: S. cerevisiae mec2-1 strain, stronger effect = higher value. An outline of the steps:
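Cells of the genetically defined mec2-1 yeast strain are incubated with test compound. Inhibition of growth is calculated against vehicle-treated controls.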

A short description of assay [3]: NCI Yeast Anticancer Drug Screen. Data for the sgs1 mgt1 strain (AID 161).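 Note: 0% = growth of cultures given vehicle only.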 Particulars: S. cerevisiae sgs1 mgt1 strain, stronger effect = higher value. In outline: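 Genetically altered yeast, compound exposure, growth inhibition relative to vehicle.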
Assay [4] is described as follows: NCI Yeast Anticancer Drug Screen. Data for the cln2 rad14 strain (AID 165).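 Note: 0% = growth equal to vehicle treated cultures.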 Particulars: S. cerevisiae cln2 rad14 strain, stronger effect = higher value. An outline of the steps: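 The screen exposed genetically defined yeast (cln2 rad14) to test compounds and scored growth inhibition relative to vehicle-treated controls.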
Assay [5] is described as follows: NCI Yeast Anticancer Drug Screen. Data for the bub3 strain (AID 167). Particulars: S. cerevisiae bub3 mutant strain, stronger effect = higher value. An outline of the steps: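 Readout: yeast growth inhibition, expressed relative to vehicle-only wells. The test organism is a mutant strain from a panel with lesions in DNA repair or checkpoint genes.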
Assay [6] is described as follows: NCI Yeast Anticancer Drug Screen. Data for the mlh1 rad18 strain (AID 175). Particulars: S. cerevisiae mlh1 rad18 strain growth inhibition, stronger effect = higher value. An outline of the steps:
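Compound-treated yeast growth, normalised to vehicle controls. Strain bears defined DNA repair mutations.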

Where [7] appears, read: at 5.0 µM (retest, dose inferred, filed as 0.5).
The mark [8] stands for this setting: at 50.0 µM (retest, dose inferred, filed as 5.0).

This passage reports growth inhibition results from PubChem BioAssay (NCI).

Compounds without any hit were thinned out: in the full panel of roughly 79,000, 15% have a hit. Unmarked numbers belong to inactive results. Active and inactive are the calls of the source. Cut-off read from the data, not from the text of the source: active = growth inhibition above about 70%; inactive = the rest.

`OCc1c2c(cc3c1CC1(C3)Cc3cc4c(c(CO)c3C1)CCC4)CCC2`: the growth inhibition in assay [1] (setting [7]) was 30%; in assay [1] (setting [8]), 94% (active); in assay [1] (at 50.0 µM), 8.5%; in assay [2] (setting [7]), 19%; in assay [2] (setting [8]), 97% (active); in assay [2] (at 50.0 µM), 24.3%. In addition, the growth inhibition in assay [3] (setting [7]) was 22%; in assay [3] (setting [8]), 98% (active); in assay [3] (at 50.0 µM), 27.1%; in assay [4] (setting [7]), 10%; in assay [4] (setting [8]), 97% (active); in assay [4] (at 50.0 µM), 46.4%. Also, the growth inhibition in assay [5] (setting [7]) is 18%; in assay [5] (setting [8]), 97% (active); in assay [5] (at 50.0 µM), 52.8%; in assay [6] (setting [7]) it was 27%; in assay [6] (setting [8]), 94% (active); in assay [6] (at 50.0 µM), 27.4%.
Consider `CC(C)(C)[Si](C)(C)O/N=C\c1cccc(O[Si](C)(C)C(C)(C)C)c1`, for which the growth inhibition in assay [1] (setting [7]) is -3%; in assay [1] (setting [8]), 97% (active); in assay [1] (at 50.0 µM), 48%; in assay [2] (setting [7]), -6%; in assay [2] (setting [8]) it was 95% (active); in assay [2] (at 50.0 µM) it was 12.3%. The growth inhibition was 0% in assay [3] (setting [7]); 99% (active) in assay [3] (setting [8]); 78.5% (active) in assay [3] (at 50.0 µM); -13% in assay [4] (setting [7]); 97% (active) in assay [4] (setting [8]); 54.8% in assay [4] (at 50.0 µM). Also, the growth inhibition was 3% in assay [5] (setting [7]); 94% (active) in assay [5] (setting [8]); 36% in assay [5] (at 50.0 µM); -3% in assay [6] (setting [7]); 98% (active) in assay [6] (setting [8]); 76.8% (active) in assay [6] (at 50.0 µM).
Consider `CC(C=O)=C(c1ccccc1)c1ccccc1`, for which the growth inhibition in assay [1] (setting [7]) is -147%; in assay [1] (setting [8]) it was -157%; in assay [1] (at 50.0 µM) it was 23.8%; in assay [2] (setting [7]), -50%; in assay [2] (setting [8]), -56%; in assay [2] (at 50.0 µM), 24.6%. In addition, the growth inhibition was -57% in assay [3] (setting [7]); -64% in assay [3] (setting [8]); 49.2% in assay [3] (at 50.0 µM); -54% in assay [4] (setting [7]); -56% in assay [4] (setting [8]); 23.8% in assay [4] (at 50.0 µM). Also, the growth inhibition in assay [5] (setting [7]) was -62%; in assay [5] (setting [8]) it was -74%; in assay [5] (at 50.0 µM), 0.3%; in assay [6] (setting [7]), -115%; in assay [6] (setting [8]), -111%; in assay [6] (at 50.0 µM) it was 28.4%.
As to `COc1ccc(NS(=O)(=O)c2ccc(N=Cc3c4ccccc4nc4cc(Cl)ccc34)cc2)nn1`, the growth inhibition in assay [1] (setting [7]) is 23%; in assay [1] (setting [8]), -9%; in assay [1] (at 50.0 µM), 94.2% (active); in assay [2] (setting [7]), 14%; in assay [2] (setting [8]) it was -5%; in assay [2] (at 50.0 µM) it was 91.8% (active). For the same compound, the growth inhibition in assay [3] (setting [7]) is 17%; in assay [3] (setting [8]) it was -8%; in assay [3] (at 50.0 µM), 95.6% (active); in assay [4] (setting [7]) it was 5%; in assay [4] (setting [8]), -6%; in assay [4] (at 50.0 µM), 36.9%. The growth inhibition in assay [5] (setting [7]) was 22%; in assay [5] (setting [8]), -4%; in assay [5] (at 50.0 µM), 52.2%; in assay [6] (setting [7]), 13%; in assay [6] (setting [8]) it was -4%; in assay [6] (at 50.0 µM), 95.8% (active).
For `Oc1ccccc1C(=NNc1ccccc1)c1ccccc1O`, the growth inhibition in assay [1] (setting [7]) is 40%; in assay [1] (setting [8]) it was 96% (active); in assay [1] (at 50.0 µM), 94.8% (active); in assay [2] (setting [7]), 27%; in assay [2] (setting [8]), 98% (active); in assay [2] (at 50.0 µM), 94.8% (active). The growth inhibition in assay [3] (setting [7]) was 46%; in assay [3] (setting [8]) it was 97% (active); in assay [3] (at 50.0 µM) it was 94.8% (active); in assay [4] (setting [7]) it was 49%; in assay [4] (setting [8]) it was 97% (active); in assay [4] (at 50.0 µM) it was 95.8% (active). Further, the growth inhibition in assay [5] (setting [7]) was 42%; in assay [5] (setting [8]) it was 98% (active); in assay [5] (at 50.0 µM), 95.8% (active); in assay [6] (setting [7]) it was 70% (active); in assay [6] (setting [8]) it was 98% (active); in assay [6] (at 50.0 µM), 90.9% (active).
Turning to `O=[N+]([O-])/C=C/c1cc2ccccc2[nH]1`, the growth inhibition was 6% in assay [1] (setting [7]); 99% (active) in assay [1] (setting [8]); 99.5% (active) in assay [1] (at 50.0 µM); -6% in assay [2] (setting [7]); 100% (active) in assay [2] (setting [8]); 99.5% (active) in assay [2] (at 50.0 µM). The growth inhibition was 9% in assay [3] (setting [7]); 99% (active) in assay [3] (setting [8]); 99.4% (active) in assay [3] (at 50.0 µM); 11% in assay [4] (setting [7]); 99% (active) in assay [4] (setting [8]); 96.5% (active) in assay [4] (at 50.0 µM). Also, the growth inhibition in assay [5] (setting [7]) is -8%; in assay [5] (setting [8]), 100% (active); in assay [5] (at 50.0 µM), 99.5% (active); in assay [6] (setting [7]) it was 16%; in assay [6] (setting [8]) it was 99% (active); in assay [6] (at 50.0 µM), 99.2% (active).
As to `N#Cc1c(Cl)cc(Cl)n2c1nc1ccccc12`, the growth inhibition in assay [1] (setting [7]) was 46%; in assay [1] (setting [8]), 97% (active); in assay [1] (at 50.0 µM), 91.2% (active); in assay [2] (setting [7]) it was 29%; in assay [2] (setting [8]) it was 99% (active); in assay [2] (at 50.0 µM) it was 94% (active). For the same compound, the growth inhibition was 56% in assay [3] (setting [7]); 100% (active) in assay [3] (setting [8]); 93% (active) in assay [3] (at 50.0 µM); 43% in assay [4] (setting [7]); 99% (active) in assay [4] (setting [8]); 91.7% (active) in assay [4] (at 50.0 µM). The growth inhibition was 56% in assay [5] (setting [7]); 99% (active) in assay [5] (setting [8]); 91.3% (active) in assay [5] (at 50.0 µM); 43% in assay [6] (setting [7]); 97% (active) in assay [6] (setting [8]); 92.3% (active) in assay [6] (at 50.0 µM).
`CC(C)CCOc1ccc(/C=C\C(=O)O)cc1`: the growth inhibition in assay [1] (setting [7]) was 3%; in assay [1] (setting [8]) it was 30%; in assay [1] (at 50.0 µM), 61.1%; in assay [2] (setting [7]), -2%; in assay [2] (setting [8]), 41%; in assay [2] (at 50.0 µM), 81.5% (active). For the same compound, the growth inhibition in assay [3] (setting [7]) is -3%; in assay [3] (setting [8]) it was 38%; in assay [3] (at 50.0 µM), 30.1%; in assay [4] (setting [7]), -1%; in assay [4] (setting [8]), 87% (active); in assay [4] (at 50.0 µM), 93.9% (active). Also, the growth inhibition in assay [5] (setting [7]) was 1%; in assay [5] (setting [8]) it was 54%; in assay [5] (at 50.0 µM), 71% (active); in assay [6] (setting [7]), 6%; in assay [6] (setting [8]), 43%; in assay [6] (at 50.0 µM) it was 75% (active).
With `CCCCCNC(=O)c1ccc(Cl)c(Cl)c1`, the growth inhibition is 6% in assay [1] (setting [7]); 49% in assay [1] (setting [8]); 64.8% in assay [1] (at 50.0 µM); 5% in assay [2] (setting [7]); 45% in assay [2] (setting [8]); 28.4% in assay [2] (at 50.0 µM). In addition, the growth inhibition in assay [3] (setting [7]) is 7%; in assay [3] (setting [8]), 63%; in assay [3] (at 50.0 µM), 83.2% (active); in assay [4] (setting [7]) it was 16%; in assay [4] (setting [8]), 41%; in assay [4] (at 50.0 µM), 33.5%. The growth inhibition in assay [5] (setting [7]) is 10%; in assay [5] (setting [8]), 59%; in assay [5] (at 50.0 µM) it was 64.9%; in assay [6] (setting [7]) it was 1%; in assay [6] (setting [8]), 62%; in assay [6] (at 50.0 µM) it was 64.6%.
